# APE1 inh-1: inhibitors of human APE1 endonuclease | recombinant APE1, TAMRA/BHQ-2 abasic DNA cleavage fluorescence | P27695 | hit rate 0.35% among 350,000 | Potency, µM (top dose mostly 65.8 µM), inactives show at the highest dose activity change, negative = inhibition, actives largely listed as inhibitors;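 note: plate controls were vehicle for no effect and reference inhibitor for full effect; nearly all actives have a fitted effect of over 55% in size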
# Target sequence (P27695 whole entry, looked up): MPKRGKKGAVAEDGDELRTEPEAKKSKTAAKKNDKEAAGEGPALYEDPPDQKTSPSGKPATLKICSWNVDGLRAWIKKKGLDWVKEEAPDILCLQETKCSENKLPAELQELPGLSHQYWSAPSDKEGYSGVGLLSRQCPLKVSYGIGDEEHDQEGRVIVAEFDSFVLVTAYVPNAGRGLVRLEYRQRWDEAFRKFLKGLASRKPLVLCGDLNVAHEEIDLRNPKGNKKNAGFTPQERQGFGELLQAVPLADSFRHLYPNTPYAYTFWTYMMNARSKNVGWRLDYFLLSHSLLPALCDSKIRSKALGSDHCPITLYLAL
#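 Step 1: APE1 (0.75 nM) with compound, 15 min RT. Step 2: add 50 nM fluorophore/quencher THF duplex. Step 3: three fluorescence reads 60 s apart (525/598 nm); read 3 minus read 1 = reaction progress.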
# BLM inh: blocks DNA unwinding by human BLM helicase; hit rate 0.2% among 350,000; recombinant BLM DNA unwinding, fluorescence dequenching; Potency, µM (series often up to 56.1 µM), for inactives: top-dose activity change, negative = inhibition, hits mostly inhibitors; AID 2528;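 note: plate controls were vehicle for no effect and no enzyme for full effect; nearly all actives have a fitted effect of over 35% in size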
# RECQ1 inh: RECQ1 (human) helicase inhibition; hit rate 0.54% among 240,000; AID 2549; RECQ1 DNA unwinding, red fluorescence kinetic read; Potency, µM (doses to about 57.3 µM), inactives show at the top dose activity, negative = inhibition, usual class: inhibitors;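 note: plate controls were vehicle for no effect and no enzyme for full effect; nearly all actives have a fitted effect of over 30% in size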
#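 RECQ1T1 50 nM; forked duplex (20 bp + 30-nt ss tails) 200 nM, ATP 2 mM final; pH 8.0, 2 mM MgCl2, 2.5 ug/ml poly(dI-dC); 15 min compound preincubation; discontinuous kinetic read over 2 h at RT.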
# TDP1 block: inhibitors of human tyrosyl-DNA phosphodiesterase TDP1 | recombinant TDP1, AlphaScreen DNA substrate cleavage | Potency, µM (doses to about 130 µM), for inactives: top-dose activity change, negative = inhibition, actives largely listed as inhibitors | hit rate 0.28% among 350,000 | AID 485290; note: nearly all actives have a fitted effect of over 40% in size
#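 AlphaScreen read-out: signal falls as enzyme removes the 3' tyrosine-FITC from a 5'-biotinylated DNA oligo (15 nM, 5 min, RT). Enzyme was E. coli-made recombinant Tdp1 at 1 nM, exposed to compound for 15 min beforehand; beads 10 ug/ml, 10 min.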
# FEN1 inhibitor: human FEN1 inhibition; P39748; Recombinant FEN1 flap cleavage, fluorescence, 15 min; Potency, µM (series often up to 114 µM), for the others: at the highest dose activity change, negative = inhibition, usual class: inhibitors; hit rate 0.35% among 390,000; AID 588795; note: nearly all actives have a fitted effect of over 65% in size
# Target sequence (P39748 whole entry, looked up): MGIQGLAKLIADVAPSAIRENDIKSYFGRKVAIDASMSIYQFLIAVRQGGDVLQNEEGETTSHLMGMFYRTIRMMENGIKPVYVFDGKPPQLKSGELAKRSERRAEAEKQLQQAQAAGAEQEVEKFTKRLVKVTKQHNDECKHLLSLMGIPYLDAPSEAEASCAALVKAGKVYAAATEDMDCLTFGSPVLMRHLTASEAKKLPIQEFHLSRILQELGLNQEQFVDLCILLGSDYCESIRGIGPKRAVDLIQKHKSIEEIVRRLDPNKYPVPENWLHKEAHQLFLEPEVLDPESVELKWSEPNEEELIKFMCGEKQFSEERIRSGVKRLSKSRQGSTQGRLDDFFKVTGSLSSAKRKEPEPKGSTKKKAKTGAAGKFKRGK
#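 FEN1 at 10 nM, compound pretreatment for 15 min (room temperature), 50 nM final substrate to initiate; endpoint reads at 0 and 15 min; DMSO-only plates used as vehicle background.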
# DNA dye displace: DNA dye displacement counter-screen activity | DNA fluorescent dye displacement counterscreen, fluorescence | Potency, µM (highest dose often 28.5 µM), for inactives: at the top dose activity change, negative = inhibition, hits mostly inhibitors | shares compounds with APE1 inh-1 | hit rate 7% among 480;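 note: loss of thiazole orange fluorescence as the dye is displaced from duplex DNA; 0% = ThO with dsDNA and no compound and -100% = ThO without dsDNA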
# Endo IV inh: Endo IV (E. coli) inhibition counter-screen; E. coli Endo IV, fluorogenic AP-site DNA cleavage; shares compounds with APE1 inh-1; hit rate 4% among 560; Potency, µM (top dose mostly 27.1 µM), inactives show top-dose activity change, negative = inhibition, most hits filed as inhibitors;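 note: plate controls were uninhibited enzyme wells for no effect and no enzyme buffer wells for full effect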
# APE1 inh-2: confirmation of inhibitors of human APE1 endonuclease; shares compounds with APE1 inh-1; purified APE1, fluorogenic abasic-site DNA cleavage; Potency, µM (titrated, usually from 57.1 µM), for the others: top-dose activity change, negative = inhibition, usual class: inhibitors; hit rate 44% among 750; AID 2572; note: nearly all actives have a fitted effect of over 30% in size
# APE1 FP: displaces DNA from human APE1 in FP assay. shares compounds with APE1 inh-1. APE1 binding to TAMRA-labelled double-stranded DNA, fluorescence polarization displacement. Potency, µM (highest dose often 28.5 µM), for inactives: top-dose activity, negative = inhibition, most hits filed as inhibitors. hit rate 7% among 480
# * hit, by the source's call; i = inactive; u = inconclusive; x = no result shown; [ ] = remark or other dose. Only some compounds are listed: those with a hit (about 0.92% of all), similar ones and a draw of the others. Calls come from the whole dose curve; as a rule, active = well fitted curve in the direction sought with a large enough effect; inconclusive = small, poorly fitted or top-dose-only effect, or another doubt; inactive = no such curve, though single readings can be large; an effect the other way counts as inactive or inconclusive. Unless noted, % is set by controls: 0 for no effect and ±100 for the full control effect; potency is the fitted concentration of half-maximal effect.
SMILES,APE1 inh-1,BLM inh,RECQ1 inh,TDP1 block,FEN1 inhibitor,DNA dye displace,Endo IV inh,APE1 inh-2,APE1 FP
O=C(O)c1ccc2nc(-c3ccccc3)c(-c3ccccc3)nc2c1,5%,5%,-7%,5%,13%,x,x,x,x
NC(=O)NC(=O)COC(=O)c1ccc(OC(F)(F)F)cc1,0%,1%,i,1%,21%,x,x,x,x
CCc1cccc(NC(=O)COC(=O)c2ccccc2OCc2ccccc2Br)c1,x,x,x,x,-7%,x,x,x,x
c1ccc([C@@H]2CN3CCSC3=N2)cc1,3%[21 µM],1%[21.4 µM],-5%[25.9 µM],10%[21 µM],x,x,x,x,x
O=C(O)CSc1nc2sc3c(c2c(=O)n1Cc1ccccc1)CCCCC3,21%,-8%,x,x,-6%,x,x,x,x
Cc1cc[n+](-c2[nH]c(=O)sc2/C=N/N=C(\[O-])c2ccccc2)cc1C,18µM*,-14%,28µM*,40µM*,-1%,141%,8%,u,-7%
CC(C)[C@@H](CC(=O)N[C@@H]1CCCC[C@H]1C(=O)N[C@H](CC(=O)N[C@@H](CCC(=O)O)CC(=O)O)Cc1ccccc1)NC(=O)C[C@H](Cc1ccccc1)NC(=O)[C@@H]1CNCC[C@H]1N,1%,0%,-7%,4%,x,x,x,x,x
CCc1ccc(OCCCCn2c(CCNC(=O)C3CCCCC3)nc3ccccc32)cc1,x,x,x,1%,-18%,x,x,x,x
CC(=O)Oc1ccc2c(=O)c(/C=N/c3cc(=O)[nH]c(=S)[nH]3)coc2c1,6%,0%,0%,79µM*,-16%,x,x,-39%,x
Cc1ncc(CO)c(/C=N/NC(=O)c2cc(O)c(O)c(O)c2)c1O,4µM*,5.6µM*,14µM*,u,x,-10%,156%,u,5%
N#C/C(=C\c1ccc(O)c(O)c1)C(=O)c1ccc(O)c(O)c1,0.095µM*,x,1.6µM*,x,1.4µM*,x,u,0.2µM*,x
Cn1nc([N+](=O)[O-])nc1S(C)(=O)=O,u,-2%,-15%,2%,-10%,-1%,0%,u,-2%
COc1ccc(O[C@H]2C=C[C@@H](c3ccccc3)O[C@H]2CO/N=C2/c3cc(OC)ccc3O[C@@H](c3cccc(OC)c3)[C@H]2O)cc1,23%[12.4 µM],-1%[12.4 µM],-7%[11.5 µM],4%[21 µM],x,x,x,x,x
Cc1csc(CNc2ncnc3ccc(-c4ccc5c(c4)OCO5)cc23)n1,x,x,x,0%,x,x,x,x,x
CNC(=O)COc1ccc(NC(=O)CCn2nc(-c3ccc(C)cc3)c3ccccc3c2=O)cc1,x,0%,x,0%,15%,x,x,x,x
O=C1NN(c2ccccc2)C(=O)/C1=C/c1ccc(-c2ccc(Cl)c(C(=O)O)c2)o1,13µM*,-11%,u,16µM*,u,u,-4%,22µM*,u
CN(C)c1ccc(/C=C2/SC(=O)N(CCN=C3NS(=O)(=O)c4ccccc43)C2=O)cc1,3%,-9%,5%,3%,1%,x,x,x,x
COc1ccc(C(=O)NNC(=O)c2ccc(S(=O)(=O)N3CC(C)OC(C)C3)cc2)cc1 (configuration not stated),18%,-5%,9%,3%,4%,x,x,x,x
CCCCC[C@H](O)/C=C/[C@@H]1[C@@H](C/C=C\CCCC(=O)OC)[C@@H](O)C[C@H]1O,7%,-19%,-1%,50µM*,u,x,x,-14%,x
CC(C)(C)C(=O)[C@@H]1[C@@H]2C(=O)N(Cc3ccccc3)C(=O)[C@@H]2[C@H]2c3ccccc3C=CN12,u,-12%,-24%,71µM*,x,x,x,-14%,x
O=C(N/N=C/c1c[nH]c2ccc(Br)cc12)c1ccncc1,-4%,u,-6%,89µM*,-7%,x,x,-12%,x
CCC(=O)N1CCc2cc(S(=O)(=O)CCC(=O)N3CCN(c4ccccc4Cl)CC3)ccc21,x,-2%,x,-5%,-3%,x,x,x,x
COC(=O)CSc1nc2c(c(-c3ccc(O)cc3)c1C#N)CCCC2,-2%,-15%,-1%,5%,-3%,x,x,x,x
COc1ccc(-c2cnnc(N/N=C/c3ccc(O)c(O)c3)n2)cc1,20µM*,-16%,16µM*,2%,u,u,29%,-12%[24.4 µM],15%
O=C(Nc1ccc(Oc2ccccc2)cc1)c1ccc(F)c(S(=O)(=O)N2CCN(c3cccc(Cl)c3)CC2)c1,x,-9%,x,3%,-7%,x,x,x,x
SMILES,APE1 inh-1,BLM inh,RECQ1 inh,TDP1 block,FEN1 inhibitor,DNA dye displace,Endo IV inh,APE1 inh-2,APE1 FP
Cc1ccccc1NC(=O)c1c(C)oc2ccc(O)c(CN3CCCCCC3)c12,x,4%,x,4%,u,x,x,x,x
C/C(CCN1CCCCc2nc(C)c(C)cc21)=N\OC[C@@H](O)COCc1ccco1,28%[12.4 µM],4%[12.4 µM],9%[11.5 µM],4%[21 µM],x,x,x,x,x
COc1ccccc1CC(=O)NO,x,x,x,x,-2%,x,x,x,x
COc1ccc(-c2nnc3ccc(SCC(=O)NCc4ccco4)nn23)cc1,u,1%,-28%,79µM*,-12%,x,x,-10%,x
C=C(Cl)COc1ccc2c(CCC)cc(=O)oc2c1,15%,-6%,-3%,89µM*,0%,x,x,-27%,x
COc1ccc(Cl)cc1NC(=O)CSc1nnc2[nH]c(=O)cc(-c3ccccc3)n12,x,0%,x,3%,-16%,x,x,x,x
COc1ccc(S(=O)(=O)N(CCO)c2ccccc2CN(C)CC=Cc2ccc(Cl)cc2)cc1,u,-7%,-13%,7%,x,x,x,x,x
O=c1[nH]c(-[n+]2ccccc2)c(/C=N/N=C(\[O-])c2ccccc2)s1,u,-6%,13%,-3%,-18%,x,x,x,x
CCOC(=O)c1cc(-c2ccc(/C=N\n3cnnc3)o2)ccc1Cl,22%,1%,-7%,1%,-8%,x,x,x,x
O=C(O)c1cc(-c2ccc(/C=C3\NC(=O)N(c4ccccc4)C3=O)o2)ccc1Cl,25µM*,5%,25µM*,8.9µM*,u,x,x,u,x
Cc1nc(N)sc1-c1csc(Nc2ncccn2)n1,u,-20%,-5%,89µM*,u,x,x,u,x
COc1ccccc1Nc1cc2ccccc2c(=O)[nH]1,x,x,x,2%,x,x,x,x,x
Cc1n[nH]c(C)c1Sc1ccccc1[N+](=O)[O-],-4%,-7%,-4%,1%,-2%,x,x,x,x
CC(C)=CCC/C(C)=C/CO/N=C1/C[C@@H](O)[C@@H](O)[C@@H]2[C@@H]3C(=O)N(Cc4ccc5c(c4)OCO5)C(=O)[C@H]3CC[C@@H]12,19%[12.4 µM],4%[12.4 µM],16%[11.5 µM],11%[21 µM],x,x,x,x,x

# Screens deposited in PubChem BioAssay by National Center for Advancing Translational Sciences (NCATS).
